Screens (PubChem BioAssay)
C diff HTS: C. difficile growth inhibition. Clostridium difficile clinical isolate growth, OD600, 24 h; hits give low values. growth activity, negative = inhibition, % at 16 µg/mL (by protocol). actives 0.25% (n = 86,000);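 active means mean growth activity at or below -80% and every replicate also at or below -80%; inconclusive means mean at or below -80% but some replicate above -80%; inactive means mean growth activity above -80%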;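 further: 0% = DMSO wells and -100% = levofloxacin 16 µg/mL wells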
Pf Dd2 inh: inhibitors of Plasmodium falciparum Dd2 growth | P. falciparum Dd2 growth, SYBR Green, 72 h; hits give low values | activity change, % at 10 µM | actives 2.3% (n = 94,000); in the data active means activity change below about -80%; inconclusive means no clear call, values can overlap the other calls
T cruzi growth-1: blocks T. cruzi growth in NIH3T3 culture. actives 5.9% (n = 77,000). inhibition, % at 8.34 µM. T. cruzi beta-gal in NIH3T3, GalScreen luminescence, 90 h;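 active means mean inhibition above about 93%, with at least 55% of replicates each passing it, limit read from the data, passing the limit was not always enough; inconclusive means only one of those two conditions holds; inactive means neither condition holds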
T cruzi growth-2: blocks T. cruzi growth in NIH3T3 host cells | shares compounds with T cruzi growth-1 | T. cruzi beta-gal in NIH3T3, GalScreen luminescence, 90 h | inhibition, % at 8.35 µM | actives 72% (n = 5,600) | AID 651739;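 active means mean replicate inhibition above about 95% and at least 55% of replicates individually reaching it, limit read from the data; inconclusive means only one of the two criteria is met; inactive means neither criterion is met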
T cruzi growth-3: Trypanosoma cruzi proliferation inhibition. shares compounds with T cruzi growth-1. T. cruzi beta-gal in NIH3T3, GalScreen luminescence, 90 h. inhibition, % at 2.09 µM. actives 21% (n = 5,600);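 active means mean inhibition above about 95%, with at least 55% of replicates also reaching it, limit read from the data; inconclusive means meets just one of the two conditions; inactive means meets neither condition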;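 further: plate controls were neutral control median for no effect and positive control median for full effect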
NIH3T3 tox: kills mouse NIH/3T3 fibroblasts | shares compounds with T cruzi growth-1 | cytotoxicity (signal decrease), % at 8.35 µM | NIH/3T3 viability, CellTiter-Glo ATP luminescence, 90 h | actives 14% (n = 5,600);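 active means mean signal decrease across replicates above about 35% based on untreated-well scatter, with enough replicates individually passing, limit read from the data; inconclusive means no rule stated though some were filed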;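 further: 0% = median of neutral control wells and 100% = median of positive control wells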
NIH3T3 tox 2: kills mouse NIH/3T3 fibroblasts; shares compounds with T cruzi growth-1; actives 56% (n = 5,600); inhibition, % at 24.9 µM; NIH/3T3 viability, CellTiter-Glo ATP luminescence, 90 h; AID 651744;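 active means mean loss of cell viability signal at or above a set limit, and enough replicates individually reaching it; inconclusive means meets only the mean limit or only the replicate share; inactive means meets neither condition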;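 further: 0% = median of neutral control wells and 100% = median of positive control wells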
An asterisk follows results filed as active; ? = inconclusive; . = no result shown. Compounds with a hit are over-represented: about 6.7% of the library has one in this group of screens.

SMILES | C diff HTS | Pf Dd2 inh | T cruzi growth-1 | T cruzi growth-2 | T cruzi growth-3 | NIH3T3 tox | NIH3T3 tox 2
O=C(Cc1ccncc1)N1CCCCN2[C@@H](CO)[C@@H](c3ccc(C#Cc4ccccc4F)cc3)[C@@H]2C1 | 2.2 | -62.1 | 65.9 | . | . | . | .
CCN1[C@@H]2Cn3c(ccc(-c4cccc(C(=O)N(C)C)c4)c3=O)[C@H]1[C@@H](C(=O)OC)[C@@H]2CO | -1.0 | 5.7 | 21.4 | . | . | . | .
COC(=O)[C@@H]1[C@@H](CO)[C@@H]2Cn3c(ccc(-c4ccccc4F)c3=O)[C@H]1N2 | 3.3 | . | -18.5 | . | . | . | .
COc1cccc(-c2ccc([C@H]3[C@H](CO)N4CCCCN(C(=O)Cc5ccncc5)C[C@@H]34)cc2)c1 | -5.9 | -39.9 | 72.7 | . | . | . | .
CCCN1[C@@H]2Cn3c(ccc(-c4ccc(OC)cc4)c3=O)[C@H]1[C@@H](C(=O)OC)[C@@H]2CO | -2.0 | 3.9 | 0.1 | . | . | . | .
C/C=C/c1ccc([C@H]2[C@@H](CO)N3CCCCN(C(=O)Cc4ccncc4)C[C@@H]23)cc1 | -1.4 | -10.9 | 21.3 | . | . | . | .
N#Cc1ccc(-c2ccc([C@@H]3[C@H](CO)N4CCCCN(C(=O)Cc5ccccc5)C[C@@H]34)cc2)cc1 | 15.9 | -25.5 | 91.7 | . | . | . | .
N#Cc1ccc(-c2ccc([C@@H]3[C@H]4CN(C(=O)Cc5ccccc5)CCCCN4[C@H]3CO)cc2)cc1 | 4.5 | 12.4 | 75.8 | . | . | . | .
COc1cccc(-c2ccc([C@H]3[C@@H](CO)N4CCCCN(C(=O)Cc5ccncc5)C[C@H]34)cc2)c1 | -4.2 | -39.1 | 107.4* | 109.6* | 61.4 | 20.4 | 48.4*
C[C@H]1CN([C@@H](C)CO)C(=O)CCCn2cc(nn2)CO[C@H]1CN(C)C(=O)Oc1cccc2ccccc12 | -1.4 | -14.6 | 116.7* | 52.5 | 13.2 | 10.5 | 24.0
COc1cccc(-c2ccc([C@@H]3[C@H](CO)N4CCCCN(C(=O)Cc5ccncc5)C[C@@H]34)cc2)c1 | -2.5 | -43.9 | ? | 82.9 | 18.4 | 8.8 | 35.4*
O=C(Cc1ccccc1)N1CCCCN2[C@H](CO)[C@@H](c3ccc(C#Cc4ccccc4)cc3)[C@@H]2C1 | -0.8 | -40.2 | 106.4* | 99.8* | 70.0 | 2.8 | 105.5*
COc1cccc(-c2ccc([C@@H]3[C@@H](CO)N4CCCCN(C(=O)Cc5ccncc5)C[C@@H]34)cc2)c1 | -3.7 | -51.7 | 63.4 | . | . | . | .
COc1cccc(-c2ccc([C@H]3[C@@H](CO)N4CCCCN(C(=O)Cc5ccncc5)C[C@@H]34)cc2)c1 | -4.0 | -50.7 | 110.8* | 110.4* | 49.1 | 12.3 | 23.5
O=C(Cc1ccccc1)N1CCCCN2[C@H](CO)[C@@H](c3ccc(C#Cc4ccccc4)cc3)[C@H]2C1 | 4.9 | -52.9 | 117.9* | 97.1* | 84.2 | 57.7* | 104.7*
COc1cccc(-c2ccc([C@@H]3[C@@H](CO)N4CCCCN(C(=O)Cc5ccncc5)C[C@H]34)cc2)c1 | -7.4 | -30.9 | 114.3* | 101.9* | 38.4 | 24.6 | 38.2*
c1cc(-c2ccc(C3[C@H]4CNC[C@@H]3N4CC3CC3)cc2)ccn1 (some centres not stated) | -6.4 | 3.8 | . | . | . | . | .
O=C(Cc1ccncc1)N1CCCCN2[C@H](CO)[C@H](c3ccc(-c4ccncc4)cc3)[C@@H]2C1 | -5.4 | -74.7 | 101.6* | 49.6 | -24.8 | -2.1 | -10.3
O=C(Cc1ccncc1)N1CCCCN2[C@H](CO)[C@H](c3ccc(C#Cc4ccccc4F)cc3)[C@H]2C1 | 1.5 | -37.7 | ? | 103.8* | 67.5 | 26.3 | 102.8*
C/C=C/c1ccc([C@H]2[C@@H](CO)N3CCCCN(C(=O)Cc4ccncc4)C[C@H]23)cc1 | 1.7 | -35.6 | 64.6 | . | . | . | .
O=C(O)[C@@H]1[C@@H](CO)[C@@H]2Cn3c(ccc(-c4ccncc4)c3=O)[C@H]1N2C(=O)C1CC1 | . | . | -3.7 | . | . | . | .
COc1ccc(C#Cc2ccc([C@H]3[C@H]4CN(C(=O)Cc5ccccc5)CCCCN4[C@H]3CO)cc2)cc1 | -1.9 | -17.0 | 79.7 | . | . | . | .
COC(=O)[C@@H]1[C@@H](CO)[C@@H]2Cn3c(ccc(-c4ccc(F)cc4)c3=O)[C@H]1N2Cc1ccccc1 | 1.5 | -4.3 | 56.3 | . | . | . | .
C[C@H](CO)N1C[C@H](C)[C@@H](CN(C)C(=O)Oc2cccc3ccccc23)OCc2cn(nn2)CCCC1=O | -1.5 | -5.6 | -40.7 | . | . | . | .
